# The full ranking holds about 110,000 compounds; the median of “z-score” is about -0.1, and the highest 2% start at about 2. For the sample, the highest values were picked, then their nearest neighbours and some compounds at random. Active and inactive are the calls of the source.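 The calls were made as follows: active = z-score in the third read window above 3 or below -3; inactive = the rest.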
# Target: Metabotropic glutamate receptor 8 (Rattus norvegicus) (UniProt P70579)
# Test: rat mGluR8 modulators via GIRK flux, primary screen, cell-based, thallium flux, HTS (AID 488969)
# Conditions: HEK293 rat mGluR8, GIRK (G protein-gated inwardly rectifying potassium channel) thallium flux, FluoZin2; at 10 µM; stronger effect = higher value; submaximal glutamate (EC20) added with thallium
# Metabotropic glutamate receptor 8 (Rattus norvegicus), sequence (P70579 whole entry, looked up): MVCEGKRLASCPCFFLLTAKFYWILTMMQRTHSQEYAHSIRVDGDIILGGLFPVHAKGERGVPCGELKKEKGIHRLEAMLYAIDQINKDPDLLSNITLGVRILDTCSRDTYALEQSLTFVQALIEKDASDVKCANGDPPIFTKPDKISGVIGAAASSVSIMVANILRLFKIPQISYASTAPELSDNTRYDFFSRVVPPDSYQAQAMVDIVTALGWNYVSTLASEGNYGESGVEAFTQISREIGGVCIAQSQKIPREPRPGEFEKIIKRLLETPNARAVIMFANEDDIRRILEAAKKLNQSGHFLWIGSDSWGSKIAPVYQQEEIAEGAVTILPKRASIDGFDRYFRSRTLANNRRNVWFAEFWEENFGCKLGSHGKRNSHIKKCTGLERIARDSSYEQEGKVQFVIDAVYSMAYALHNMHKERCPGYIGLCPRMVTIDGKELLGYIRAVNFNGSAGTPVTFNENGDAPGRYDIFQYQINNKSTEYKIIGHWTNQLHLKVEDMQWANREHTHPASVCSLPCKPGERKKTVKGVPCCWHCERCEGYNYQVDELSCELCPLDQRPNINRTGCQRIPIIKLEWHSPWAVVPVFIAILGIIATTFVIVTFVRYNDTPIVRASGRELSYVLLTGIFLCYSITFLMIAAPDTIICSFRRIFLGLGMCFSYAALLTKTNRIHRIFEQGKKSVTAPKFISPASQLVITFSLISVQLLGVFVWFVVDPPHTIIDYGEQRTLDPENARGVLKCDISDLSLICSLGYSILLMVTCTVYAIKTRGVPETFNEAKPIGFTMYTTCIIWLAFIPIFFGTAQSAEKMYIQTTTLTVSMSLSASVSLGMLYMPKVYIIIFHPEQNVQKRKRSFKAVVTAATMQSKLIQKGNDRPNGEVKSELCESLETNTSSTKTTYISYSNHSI
row,SMILES,z-score
1,O=C(CSc1nc(CCC2CCCC2)nc2ccccc12)NCc1ccc2c(c1)OCO2,8.15 (active)
2,CC(C)(Oc1ccc(Cl)cc1)C(=O)N1CCN(c2ccccn2)CC1,-0.0555
3,COc1cc(-n2c(C)nc3cc(C(=O)N4CCOCC4)ccc32)cc(OC)c1OC,-0.458
4,CC(C)CCNC(=O)Cn1c(=O)oc2cc(S(=O)(=O)N3CCc4ccccc43)ccc21,-0.186
5,COC(=O)NCc1ccc(S(=O)(=O)N2CCOCC2)cc1,0.235
6,CCn1c(-c2cc(-c3ccc(OC(C)C)cc3)nc3ccccc23)n[nH]c1=S,1.25
7,COc1ccccc1C(=O)Nc1ccc(C)cc1C(=O)c1ccccc1,-0.242
8,CCN(/N=C/c1cccs1)c1cc(=O)n(C)c(=O)[nH]1,-0.0804
9,c1ccc2c(NC3CCCC3)nnc(NC3CCCC3)c2c1,3.18 (active)
10,N#Cc1cccc(NC(=O)c2ccccc2C(=O)O)c1,-0.112
11,S=c1nc(C2CC2)[nH]c2ccccc12,9.36 (active)
12,O=C(Nc1nnc(-c2cccs2)o1)c1cccc(F)c1,4.44 (active)
13,COc1cc(/C=C2\SC(=S)N(Nc3ncc(C(F)(F)F)cc3Cl)C2=O)ccc1O,1.29
14,Cc1ccc(C2CC2C(=O)NNC(=S)Nc2cccc(Cl)c2)cc1 (centres undefined),5.51 (active)
15,Oc1c(Cl)cc(Cl)cc1C=Nc1ccccc1N1CCCC1,0.0524
16,Cc1ccc(S(=O)(=O)N(C)/C(=N/S(=O)(=O)c2ccccc2)c2ccccc2)cc1,-0.162
17,CCOc1ccc(-c2[nH]ncc2-c2csc(C)n2)c(O)c1,-0.285
18,COc1ccc(C(=O)NCC(=O)NCC2COc3ccccc3O2)cc1 (centres undefined),1
19,O=C(NCCCn1ccnc1)C(Cc1ccc([N+](=O)[O-])cc1)N1C(=O)c2ccccc2C1=O (centres undefined),2.67
20,C/C(=N\NC(=O)C(NC(=O)c1ccccc1)C(C)C)c1ccccc1 (centres undefined),-0.068
21,COC(=O)C1=C(C)N(C)C(=O)/C1=C\c1ccco1,-0.144
22,O=C(c1cc(-c2ccccc2Cl)on1)N1CCN(C(=O)c2ccco2)CC1,0.424
23,Clc1cccc(/C=N/Nc2nc(Cl)nc3ccccc23)c1,-0.0962
24,COc1ccccc1NC(=O)c1cccc(NC(=O)c2ccco2)c1,-0.669
25,Cc1nnc2c3ccccc3c(-c3cccc4ccccc34)nn12,-1.04
26,COC(=O)c1ccc2c(=O)n(C3CCCCC3)c(SCC#N)nc2c1,3.63 (active)
27,COc1ccc(-n2c(=O)[nH]cc(C(=O)Nc3ccccc3)c2=O)cc1,0.241

row,SMILES,z-score
1,CC(C)OC(=O)c1c2nc3ccccc3nc2n2c1[nH]c(=O)c1ccccc12,16.9 (active)
2,COc1ccc(/C=C2\SC(=O)N=C2N)cc1OC,0.0136
3,CCCOc1ccccc1N/C(=N/c1nc(C)cc(C)n1)NC(=O)COc1ccc(OC)cc1,0.266
4,CCOC(=O)N1CCN(Cc2nc(N)nc(Nc3ccccc3C)n2)CC1,-0.106
5,CC(Sc1ccccn1)C(=O)Nc1ccccc1 (centres undefined),-0.408
6,O=C(CSc1nc(-c2ccccc2)c(-c2ccccc2)[nH]1)NCc1ccco1,-0.317
7,Cn1c(CSc2nc3ccccc3s2)n[nH]c1=S,1.41
8,Cc1cccc2cc(CN(Cc3ccc(F)cc3)C(=O)C(F)(F)F)c3nnnn3c12,-0.681
9,NC(=S)N=Nc1c(O)[nH]c2ccc(F)cc12,1.48
10,COC(=O)c1ccccc1NC(=O)CN(C)S(=O)(=O)c1ccc(OC)cc1,0.195
11,Cc1nnc2sc(SCc3ccccc3)nn2c1=O,-0.0579
12,N#Cc1cc([N+](=O)[O-])cnc1Nc1ccccc1,-0.521
13,CCn1ncc(Cl)c1C(=O)Nc1cc(Cl)ccc1Cl,0.0474
14,O=C(CSc1nc2ccccc2[nH]1)N/N=C/C=C/c1ccccc1[N+](=O)[O-],-0.487
15,O=C(CNC(=S)NC(=O)c1cccs1)c1ccccc1,6.19 (active)
16,CSc1ccn(CCC(=O)O)c(=O)n1,-0.489
17,Cc1nc(=O)c(-c2ccccc2)c(C)n1CCO,-0.0934
18,O=C(Nc1ccc2c(c1)OCO2)c1noc2c1CCCCC2,0.597
19,S=c1[nH]nc(C2CCCCC2)n1/N=C/C(Cl)=C\c1ccccc1,-0.0746
20,O=C(Nc1nnc(-c2ccc(Cl)cc2)o1)c1nc2ccccc2s1,4.07 (active)
21,N=c1n(CCN2CCCCC2)c2ccccc2n1CC(O)COc1ccccc1 (centres undefined),1.11
22,CCOc1ccc(-c2cn3ccccc3n2)cc1[N+](=O)[O-],0.461
23,COc1ccccc1C(=O)Nc1ccc(S(=O)(=O)N2CCc3ccccc32)cc1,0.187
24,Cc1cc(C)c2nc(NC(=O)c3ccc(OCC4CCCO4)cc3)sc2c1 (centres undefined),-0.201
25,CCOC(=O)c1nn(-c2ccc(F)cc2)c2nc(Nc3ccccc3)cc(=O)n12,-0.123
26,Cc1ccc(S(=O)(=O)N2CCN(CCO)CC2)cc1-c1nnc2c3ccccc3c(C)nn12,-0.156
27,S=C(NCc1ccccc1)NCc1ccc2c(c1)OCO2,1.86
